Shown are actives, neighbours in structure and some others; about 11% of the full set was active somewhere.
FLuc inh-1: inhibitors of firefly (Photinus pyralis) luciferase | P08659 | purified P. pyralis luciferase, luminescence, biochemical | Potency, µM (titrated, usually from 115 µM), most hits filed as inhibitors | actives 2.5% (n = 76,000); note: % is set by controls: 0 for no effect and ±100 for the full control effect; nearly all actives have a fitted effect of over 65% in size
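FLuc 10nM, D-luciferin 10uM, ATP 10uM, Mg acetate 10mM, Tris acetate pH 7.5, Tween/BSA; cpd qHTS; enzyme added last; CCD luminescence.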
HEK293 tox: kills HEK 293 cells. HEK 293 viability, ATP luminescence (CellTiter-Glo), 48-72 h. Potency, µM (top dose mostly 115 µM), inactives show at the highest dose activity change, negative = cytotoxicity, actives largely listed as inhibitors. actives 6.6% (n = 94,000); note: % is set by controls: 0 for no effect and ±100 for the full control effect; nearly all actives have a fitted effect of over 60% in size
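Viability of HEK 293 cells, plated at 250 cells/well, was judged by cellular ATP after compound treatment for 48 or 72 hr. Luminescence was imaged 10 min after CellTiter-Glo addition at room temperature.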
hNpr1 antagonist: antagonists of human natriuretic peptide receptor Npr1. HEK293 hNpr1 GloSensor cGMP, ANP-stimulated luminescence. actives 1.6% (n = 76,000). Potency, µM (titrated, usually from 46.3 µM), inactives show top-dose activity change, negative = inhibition, most hits filed as inhibitors. P16066. AID 1347048; calls by dose curve; note: % is set by controls: 0 for no effect and ±100 for the full control effect; nearly all actives have a fitted effect of over 60% in size
Target sequence (P16066 whole entry, looked up): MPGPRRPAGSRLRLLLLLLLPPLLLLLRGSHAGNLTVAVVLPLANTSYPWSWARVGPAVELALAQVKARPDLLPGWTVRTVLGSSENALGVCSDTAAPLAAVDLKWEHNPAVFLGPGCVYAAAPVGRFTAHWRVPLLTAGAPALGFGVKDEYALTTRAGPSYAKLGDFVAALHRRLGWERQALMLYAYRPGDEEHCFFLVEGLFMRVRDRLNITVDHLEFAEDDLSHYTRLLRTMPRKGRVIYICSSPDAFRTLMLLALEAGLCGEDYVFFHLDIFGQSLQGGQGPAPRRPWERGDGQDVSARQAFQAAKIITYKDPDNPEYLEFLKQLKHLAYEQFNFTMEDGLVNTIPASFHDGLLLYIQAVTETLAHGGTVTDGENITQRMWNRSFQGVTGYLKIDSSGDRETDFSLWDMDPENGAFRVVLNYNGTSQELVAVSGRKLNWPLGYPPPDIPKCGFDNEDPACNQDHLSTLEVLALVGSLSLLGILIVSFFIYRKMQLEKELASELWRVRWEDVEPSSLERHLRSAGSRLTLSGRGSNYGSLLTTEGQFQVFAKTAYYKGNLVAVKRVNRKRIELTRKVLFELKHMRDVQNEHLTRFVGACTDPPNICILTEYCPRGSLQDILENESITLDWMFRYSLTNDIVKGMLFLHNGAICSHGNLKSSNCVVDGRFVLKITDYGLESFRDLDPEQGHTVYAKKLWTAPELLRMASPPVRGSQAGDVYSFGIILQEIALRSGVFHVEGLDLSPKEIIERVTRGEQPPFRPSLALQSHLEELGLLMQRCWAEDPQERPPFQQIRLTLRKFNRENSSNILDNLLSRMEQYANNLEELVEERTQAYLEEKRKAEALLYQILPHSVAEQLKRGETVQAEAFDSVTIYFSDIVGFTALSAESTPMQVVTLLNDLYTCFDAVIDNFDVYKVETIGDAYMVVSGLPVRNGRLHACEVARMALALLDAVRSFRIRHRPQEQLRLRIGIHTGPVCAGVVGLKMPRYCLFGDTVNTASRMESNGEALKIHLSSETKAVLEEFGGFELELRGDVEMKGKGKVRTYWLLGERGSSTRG
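Compound pre-incubated 30 min at room temperature on GloSensor-loaded HEK293 cells stably carrying hNpr1 and the pGS-40F cGMP biosensor. Stimulation uses hNppA at 0.1 nM final; luminescence is taken at baseline and 20 min post-agonist.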
3T3 cytotox: cytotoxic compounds in NIH 3T3 cells | AID 1345082 | Potency, µM (series often up to 96.7 µM), for the others: top-dose activity change, negative = cytotoxicity, usual class: inhibitors | actives 4.3% (n = 94,000) | NIH 3T3 viability, CellTiter-Glo ATP luminescence, 48-72 h; note: % is set by controls: 0 for no effect and ±100 for the full control effect; nearly all actives have a fitted effect of over 55% in size
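ATP-dependent luminescence (CellTiter-Glo) served as the viability signal for NIH 3T3 cells treated with compound for 48 or 72 hr at 37 °C.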
FLuc SDR no ATP: stabilizes firefly luciferase without ATP; shares compounds with FLuc inh-1; Purified FLuc-C-HiBiT, Nano-Glo HiBiT luminescence, no ATP; Potency, µM (highest dose often 32.7 µM), for the others: at the highest dose activation (signal gain), actives largely listed as activators; actives 7.8% (n = 1,300); note: nearly all actives have a fitted effect of over 55% in size
FLuc SDR ATP: stabilizes firefly luciferase with ATP present | purified FLuc-C-HiBiT + ATP, HiBiT complementation luminescence | Potency, µM (titrated, usually from 32.7 µM), inactives show at the highest dose activation (gain of signal), most hits filed as activators | shares compounds with FLuc inh-1 | AID 1963319 | actives 8.7% (n = 1,300);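 note: signal reports ligand binding via conformational change of the enzyme rather than luciferase catalysis; % of control where 0% means no effect; nearly all actives have a fitted effect of over 55% in size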
FLuc inh-2: blocks firefly luciferase enzymatic activity. shares compounds with FLuc inh-1. purified FLuc-C-HiBiT enzyme, luciferin luminescence. Potency, µM (highest dose often 32.7 µM), for the others: top-dose activity change, negative = inhibition, most hits filed as inhibitors. actives 42% (n = 1,300). AID 1963320; note: % is set by controls: 0 for no effect and ±100 for the full control effect; nearly all actives have a fitted effect of over 70% in size
* hit, by the source's call; i = inactive; u = inconclusive; x = no result given; [ ] = dose if it differs, or a comment. Unless noted, calls come from the whole dose curve; as a rule, active = well fitted curve in the direction sought with a large enough effect; inconclusive = small, poorly fitted or top-dose-only effect, or another doubt; inactive = no such curve, though single readings can be large; an effect the other way counts as inactive or inconclusive. Potency is the fitted concentration of half-maximal effect.

SMILES | FLuc inh-1 | HEK293 tox | hNpr1 antagonist | 3T3 cytotox | FLuc SDR no ATP | FLuc SDR ATP | FLuc inh-2
c1ccc(Nc2ncc(-c3cccnc3)c3c2OCC3)cc1 | x | x | x | x | 22%[65.7 µM] | u | u
COC(=O)C1=C(C)N=C2SC=C(CC(=O)NCc3ccccc3)N2C1c1ccccc1OC (centres undefined) | i | u | -20% | u | x | x | x
Cn1cc(C(=O)Nc2ccc3c(c2)C(=O)N2CCC[C@H]2C(=O)N3)c2ccccc21 | i | 7% | 1% | -19% | x | x | x
CN(C)C[C@@H]1CN(S(C)(=O)=O)C[C@H]1NC(=O)C1(c2ccccc2)CCCC1 | i | -5% | -3% | i | x | x | x
O=C(c1cnccn1)N1CCCC(c2ccccc2)(c2ccccc2)C1 | i | u | 6% | -13% | x | x | x
CCN1c2cc(C(=O)Nc3ccc(N(C)C)cc3)ccc2C(=O)N2CCCCC21 (centres undefined) | 11µM* | 45µM* | -12% | u | 11% | 11% | u
COc1ccc2cc(-c3nc4ccc(C(=O)O)cc4[nH]3)c(=O)oc2c1 | x | x | x | x | 0.79µM* | 0.02µM* | 0.016µM*
O=C(C1CCN([S+](=O)([O-])c2cccs2)CC1)N1CCCC1c1nc2ccncc2[nH]1 (centres undefined) | x | i | x | 2% | x | x | x
COc1cncc(Nc2cnc3ccc(-c4ccccc4OC)nn23)c1 | i | u | u | u | x | x | x
Cc1nn(-c2ccccc2)c(C)c1[C@@H]1C=C[C@@H](NC(=O)CCCC(=O)O)C1 | i | i | 6%[70.6 µM] | i | x | x | x
COc1ccc(CN2CCCC23Cc2ccccc2CNC3=O)cc1F (centres undefined) | x | u | x | -15% | x | x | x
COc1ccccc1-c1ccnc(N[C@H]2CO[C@H]3[C@@H]2OC[C@@H]3NS(=O)(=O)c2cccc3cccnc23)n1 | i | -19% | 6% | -23% | x | x | x
CC(=O)Nc1ccc(NC(=O)c2cc(-c3ccc4c(c3)OCCO4)on2)cc1 | x | x | x | x | u | u | 0.62µM*
O=C(Nc1cccnc1)c1nc2c(o1)CCN(Cc1nccs1)CC2 | x | x | x | x | 25%[49.3 µM] | 17%[49.3 µM] | u
Cn1c(=O)c2ccnn2c2ccc(C(=O)Nc3ccc4c(c3)OCCO4)cc21 | 10µM* | 35µM* | -27% | -19% | 26% | 20% | 9.9µM*
CNC(=O)c1cc(C2CC2)nc2onc(C3CCN(C(=O)c4ccccc4Cl)CC3)c12 | x | u | x | -28% | x | x | x
Cn1c(C(=O)NCC2CC2)nc2nc(-c3ccccc3)c(Cl)cc21 | i | -6%[172 µM] | x | u | x | x | x
CC1CCN(c2ncnc3c2cnn3-c2ccc(F)cc2)CC1 | x | x | x | x | 19% | 19% | 11µM*
CCC(C)NC(=O)C(NC(=O)c1ccc(C)cc1)C1CCN(C(=O)CC(C)(C)C)CC1 (centres undefined) | i | -15% | -4% | -14% | x | x | x
Cn1c(C(=O)Nc2ccc3c(c2)OCO3)cc2c1CCN(Cc1cccc(F)c1)C2 | 10µM* | u | -1% | u | 13% | 12% | -19%
COc1ccc(-c2cnc(Nc3cccc(N[S+](C)(=O)[O-])c3)c3c2CCO3)cn1 | 14µM* | 89µM* | 0%[70.6 µM] | u | 16%[49.3 µM] | 12%[49.3 µM] | u
CCOc1ccc(C(=O)NC2CCN(c3cc(-c4ccccc4)[nH]n3)CC2)cc1OCC | i | u | -5% | -16% | x | x | x
CCC(C)NC(=O)Cn1c(C)ccc(NC(=O)Nc2ccc(C)cc2)c1=O (centres undefined) | 2µM* | u | -23% | u | 3.1µM* | u | 1.2µM*
NC1CCCCN(C(=O)CCn2cc(Cl)cn2)C1 (centres undefined) | i | -2% | 5% | 1% | x | x | x
COC(=O)c1cccc(-c2noc(-c3ccccc3F)n2)c1 | x | x | x | x | 22% | 18% | u
SMILES | FLuc inh-1 | HEK293 tox | hNpr1 antagonist | 3T3 cytotox | FLuc SDR no ATP | FLuc SDR ATP | FLuc inh-2
Cc1ccc(C2=NC3(CCN(C(=O)c4cccc(N(C)C)c4)CC3)ON2)cc1 | 14µM* | -24% | -17% | -24% | 21% | u | u
CCC(C(=O)NC1CCN(c2cc(-c3ccc(OC)cc3)[nH]n2)CC1)c1ccccc1 (centres undefined) | i | u | -3% | u | x | x | x
COc1ccc(F)cc1-c1cccc(C(=O)NCC(=O)NCCc2ccccc2)c1 | x | u | x | -27% | x | x | x
O=S(=O)(Cc1ccccc1)N1CC(n2cnnc2C2CCCO2)C1 (centres undefined) | x | 0% | x | -15% | x | x | x
CCN1CCCC(c2nc3ccc(F)cc3c(=O)[nH]2)C1 (centres undefined) | i | -1%[172 µM] | -2%[70.6 µM] | -9%[138 µM] | x | x | x
CSc1ccc(-c2ccc3c(c2)C(=O)N2CC[C@H](NC(=O)c4cccs4)[C@H]2C(=O)N3)cc1 | 6.3µM* | -15% | -15% | -20% | 17% | 12% | u
COc1ccc(NC(=O)O[C@@H]2C=C[C@H](c3c(C)nn(-c4ccc(C)c(Cl)c4)c3C)C2)cc1 | i | u | -3% | u | x | x | x
c1ccc2sc(-c3cc4c(c(OC5CCOC5)c3)OCCN(Cc3cccn3-c3nccs3)C4)nc2c1 (centres undefined) | x | x | x | x | 14% | 11% | -3%
O=C(Nc1ccc2c(c1)OCCO2)N1CCCC(c2nc(C3CCOCC3)no2)C1 (centres undefined) | 13µM* | -5% | 1% | -7% | 23% | 21% | u
O=C(c1ccncc1)N1CCC(Oc2ccc(-c3noc(-c4ccccc4)n3)cc2)C1 (centres undefined) | 14µM* | u | 14µM* | u | 16% | 14% | u
O=C(c1ccc2nc(-c3cccnc3)oc2c1)N1CCOCC1 | x | u | x | -15%[138 µM] | x | x | x
CN(C)C(=O)c1cccc2c1CCN2C(=O)Nc1ccc(F)cc1 | 13µM* | -5% | -1% | -19% | 15% | 6.2µM* | 3.9µM*
COCc1ncc(CN2CCC(c3[nH]ncc3-c3ccccc3C)CC2)cn1 | i | i | 6% | 1% | x | x | x
CC(C)(C)CN1CCNc2cc(Nc3ccccc3)ncc2C1 | 2.2µM* | u | u | 50µM* | u | 17%[49.3 µM] | 7.2µM*
COc1ccc(-c2ccnc3nc(Cc4ccc(F)cc4)nn23)cc1OC | i | u | 6% | u | x | x | x
COCC1CN(C2CCC2)CC12CCN(C(=O)c1ccc(F)cc1)CC2 (centres undefined) | i | u | -14% | -20% | x | x | x
COCc1ccc2c(c1)c(OC(C)(C)C(=O)N1CCN(CCO)CC1)nn2Cc1ccccc1 | i | i | -12% | u | x | x | x
CC(=O)N1CCNc2cc(Nc3ccc(F)cc3)ncc2C1 | 2.2µM* | u | u | u | u | u | 5.7µM*
CN(Cc1ccccc1)C(=O)[C@H]1C[C@@H](O)[C@H](O)[C@@H]2N=C(Nc3ccc(-n4cccn4)cc3)S[C@@H]21 | 13µM* | u | 6% | -27% | 9% | u | u

High-throughput results as filed in PubChem BioAssay.
